Reference: PubChem BioAssay AID1159580 (chemical genetic matrix, 2015)
Screen size: about 5,500 compounds; about 2,000 (36%) were called active. Not shown: some 18% with an inconclusive outcome. No stated cut-off is given here; in the data, active means normalized growth mostly below about 0.91 (no sharp cut-off); inconclusive means no clear call, values can overlap the other calls; inactive means mostly above about 0.92. Some of the results follow.

Assay: chemical genetic growth profiling, strain panel (AID 1159580);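 further: tested at 20 µM; growth read once vehicle control cultures reached saturation at 30 °C; 1 = growth at the plate median or of vehicle wells; lower values mean less growth of the strain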
Details: S. cerevisiae deletion strains, growth OD
[1] = locus YHR030C, strain SLT2, active compounds read low
[2] = locus YHR079C, strain IRE1, active compounds read low
[3] = locus YJL095W, strain BCK1, active compounds read low
[4] = locus YJR066W, strain TOR1, active compounds read low
[5] = locus YLR113W, strain HOG1, active compounds read low
[6] = locus YNL183C, strain NPR1, active compounds read low
[7] = locus YOR231W, strain MKK1, active compounds read low
[8] = locus YPL256C, strain CLN2, active compounds read low

Measured: normalized growth

COc1ccc(-c2oc3cc(OC)c(OC)c(OC)c3c(=O)c2OC)cc1OC
inactive: locus YAL021C, strain ccr4, active compounds read low 0.98 | locus YAL026C, strain drs2, active compounds read low 0.957 | locus YAL030W, strain snc1, active compounds read low 0.979 | locus YBL061C, strain skt5, active compounds read low 0.998 | locus YBR009C, strain hhf1, active compounds read low 0.966 | locus YBR023C, strain chs3, active compounds read low 0.986 | locus YBR171W, strain sec66, active compounds read low 0.972 | locus YBR231C, strain swc5, active compounds read low 0.968 | locus YBR279W, strain paf1, active compounds read low 0.983 | locus YCL011C, strain gbp2, active compounds read low 0.972 | locus YCL016C, strain dcc1, active compounds read low 1 | locus YCL061C, strain MRC1, active compounds read low 0.993 | locus YCL069W, strain vba3, active compounds read low 0.977 | locus YCR088W, strain abp1, active compounds read low 0.976 | locus YDL005C, strain med2, active compounds read low 0.981 | locus YDL040C, strain nat1, active compounds read low 0.982 | locus YDR001C, strain nth1, active compounds read low 0.978 | locus YDR069C, strain doa4, active compounds read low 0.972 | locus YDR137W, strain rgp1, active compounds read low 0.966 | locus YDR159W, strain sac3, active compounds read low 0.966 | locus YDR195W, strain ref2 0.982 | locus YDR297W, strain sur2, active compounds read low 0.984 | locus YDR334W, strain swr1, active compounds read low 0.97 | locus YDR335W, strain msn5, active compounds read low 0.982 | locus YDR392W, strain spt3, active compounds read low 0.767 | locus YEL003W, strain gim4, active compounds read low 0.973 | locus YEL037C, strain rad23, active compounds read low 0.956 | locus YEL061C, strain CIN8 (second series), active compounds read low 0.971 | locus YER015W, strain faa2, active compounds read low 0.99 | locus YER016W, strain bim1, active compounds read low 0.986 | locus YER111C, strain swi4, active compounds read low 0.976 | locus YER155C, strain BEM2 (second series), active compounds read low 0.932 | locus YFR010W, strain ubp6, active compounds read low 0.96 | locus YGL167C, strain pmr1, active compounds read low 0.983 | locus YGL173C, strain kem1, active compounds read low 0.996 | locus YGL227W, strain vid30, active compounds read low 0.976 | locus YGL240W, strain doc1, active compounds read low 0.973 | locus YGL253W, strain hxk2, active compounds read low 0.92 | locus YHR013C, strain ard1, active compounds read low 0.956 | locus YHR027C, strain rpn1, active compounds read low 1 | [1] 1.03 | [2] 1.01 | locus YHR142W, strain chs7, active compounds read low 0.933 | locus YJL092W, strain hpr5, active compounds read low 0.966 | locus YJL095W, strain BCK1 (second series), active compounds read low 0.987 | [3] 0.972 | locus YJL115W, strain asf1, active compounds read low 0.986 | locus YJL129C, strain trk1, active compounds read low 0.979 | locus YJL154C, strain vps35, active compounds read low 0.974 | locus YJL164C, strain tpk1, active compounds read low 0.974 | locus YJL166W, strain qcr8, active compounds read low 0.978 | locus YJL187C, strain SWE1, active compounds read low 0.981 | [4] 1 | locus YKL160W, strain elf1, active compounds read low 0.998 | locus YKR026C, strain gcn3, active compounds read low 0.976 | locus YKR091W, strain srl3, active compounds read low 0.985 | locus YLL001W, strain dnm1, active compounds read low 1 | locus YLL026W, active compounds read low 0.989 | locus YLL041C, strain sdh2, active compounds read low 0.977 | locus YLR027C, strain aat2, active compounds read low 0.986 | [5] 0.902 | locus YLR221C, strain rsa3, active compounds read low 1.01 | locus YLR258W, strain gsy2, active compounds read low 0.994 | locus YLR262C, strain YPT6 (second series), active compounds read low 0.95 | locus YLR320W, strain mms22, active compounds read low 0.99 | locus YLR342W, strain FKS1, active compounds read low 0.959 | locus YLR357W, strain rsc2, active compounds read low 0.96 | locus YLR370C, strain arc18, active compounds read low 0.986 | locus YLR384C, strain iki3, active compounds read low 0.996 | locus YML120C, strain ndi1, active compounds read low 0.97 | locus YMR058W, strain fet3, active compounds read low 0.971 | locus YMR125W, strain sto1, active compounds read low 0.964 | locus YMR129W, active compounds read low 0.976 | locus YMR205C, strain PFK2, active compounds read low 0.997 | locus YMR231W, strain pep5, active compounds read low 0.992 | locus YNL071W, strain lat1, active compounds read low 0.969 | [6] 0.956 | locus YNL209W, strain ssb2, active compounds read low 0.993 | locus YNL248C, strain rpa49, active compounds read low 0.967 | locus YNL322C, strain KRE1 (second series), active compounds read low 0.989 | locus YNR049C, strain mso1, active compounds read low 0.982 | locus YOR001W, strain rrp6, active compounds read low 0.938 | locus YOR070C, strain gyp1, active compounds read low 0.983 | locus YOR080W, strain dia2, active compounds read low 0.987 | locus YOR083W, strain WHI5, active compounds read low 0.998 | locus YOR106W, strain vam3, active compounds read low 0.991 | [7] 1.02 | locus YOR265W, strain rbl2, active compounds read low 0.987 | locus YOR270C, strain vph1, active compounds read low 0.863 | locus YOR290C, strain snf2, active compounds read low 0.953 | locus YPL051W, strain arl3, active compounds read low 1 | locus YPL078C, strain atp4, active compounds read low 0.977 | locus YPL106C, strain sse1, active compounds read low 0.969 | locus YPL240C, strain hsp82, active compounds read low 0.995 | [8] 1

COc1ccc(-c2oc3ccccc3c(=O)c2OC)cc1
inactive: [1] 0.882 | [2] 0.897 | [3] 0.909 | [4] 0.829 | [5] 0.934 | [6] 0.836 | [7] 0.901 | [8] 0.894
